# Source: PubChem BioAssay (Tox21)
# Values joined by “and” are separate entries in the source; they are usually repeats but may differ in a detail not shown here. Equal entries are not always repeated. Values without a mark were called inactive. Results filed as inconclusive are left out. Entries that show only a call come without a potency. Active and inactive are the calls of the source. Calls come from the whole dose curve; as a rule, active = well fitted curve in the direction sought with a large enough effect in the repeat runs; inconclusive = weak or mixed curves; inactive = no such curve, though single readings can be large; an effect the other way counts as inactive or inconclusive.
# Legend:
# [1] = qHTS RealTime-Glo MT Cell Viability Assay in HEK293 cells - 40 hour (AID 1224874); settings: RealTime-Glo luminescence; max response: hits give low values; note: nearly all actives have a fitted effect of over 50% in size; note: potency is the fitted concentration of half-maximal effect
# In short: (§1)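 600 HEK293 cells per well, dispensed already mixed with RealTime-Glo MT reagents. Compound dosing came 5 h later. The same wells were read for luminescence at 0, 8, 16, 24, 32 and 40 h of exposure at 37 C.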
# [2] = A CellTox Green Cytotoxicity Assay to monitor cytotoxicity in HepG2 cells - 16 hour (AID 1224876); note: nearly all actives have a fitted effect of over 45% in size; note: potency is the fitted concentration of half-maximal effect
# In short: (§2)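 First, HepG2 cells (600/well) mixed with reagent were plated; second, after 5 h at 37 C they received compounds via pintool; third, fluorescence was measured at 0 h through 40 h at 8 h intervals.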
# [3] = qHTS RealTime-Glo MT Cell Viability Assay in HepG2 cells - 32 hour (AID 1224877); note: nearly all actives have a fitted effect of over 55% in size; note: potency is the fitted concentration of half-maximal effect
# In short: (§3)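 qHTS, HepG2, 600 cells/well, RealTime-Glo (NanoLuc + prosubstrate) added with cells; 5 h preincubation; DMSO compound addition; 37 C; luminescence at 0/8/16/24/32/40 h.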
# [4] = A CellTox Green Cytotoxicity Assay to monitor cytotoxicity in HepG2 cells - 24 hour (AID 1224878); note: nearly all actives have a fitted effect of over 45% in size; note: potency is the fitted concentration of half-maximal effect
# In short: as §2
# [5] = A CellTox Green Cytotoxicity Assay to monitor cytotoxicity in HepG2 cells - 40 hour (AID 1224879); note: nearly all actives have a fitted effect of over 40% in size; note: potency is the fitted concentration of half-maximal effect
# In short: as §2
# [6] = A CellTox Green Cytotoxicity Assay to monitor cytotoxicity in HepG2 cells - 0 hour (AID 1224882); note: nearly all actives have a fitted effect of over 35% in size
# In short: as §2
# [7] = A CellTox Green Cytotoxicity Assay to monitor cytotoxicity in HepG2 cells - 32 hour (AID 1224883); note: potency is the fitted concentration of half-maximal effect; nearly all actives have a fitted effect of over 50% in size
# In short: as §2
# [8] = qHTS RealTime-Glo MT Cell Viability Assay in HepG2 cells - 16 hour (AID 1224885); note: nearly all actives have a fitted effect of over 50% in size; note: potency is the fitted concentration of half-maximal effect
# In short: as §3
# [9] = qHTS RealTime-Glo MT Cell Viability Assay in HEK293 cells - 24 hour (AID 1224886); note: nearly all actives have a fitted effect of over 50% in size; note: potency is the fitted concentration of half-maximal effect
# In short: (§4)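 Assay medium contained NanoLuc luciferase plus cell-permeant prosubstrate, added with HEK293 cells at 600 cells/well. After 5 h at 37 C/5% CO2 compounds were added; plates stayed at 37 C for 40 h with serial luminescence reads.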
# [10] = qHTS RealTime-Glo MT Cell Viability Assay in HepG2 cells - 0 hour (AID 1224889); note: nearly all actives have a fitted effect of over 50% in size
# In short: as §3
# [11] = qHTS assay to identify small molecule antagonists of the estrogen receptor alpha (ER-alpha) signaling pathway using the BG1 cell line in the presence of 0.1 nM 17-beta-estradiol - cell viability counter screen (AID 1259241); note: nearly all actives have a fitted effect of over 40% in size; note: potency is the fitted concentration of half-maximal effect
# In short: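 VM7Luc4E2, 4,000 cells/well, phenol red-free medium + 10% charcoal-stripped FBS; 24 hr plating; cpd + 0.1 nM E2 final, 22 hr 37C/5% CO2; CellTiter-Fluor 30 min, fluorescence.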
# [12] = qHTS RealTime-Glo MT Cell Viability Assay in HEK293 cells - 16 hour (AID 1224872); note: nearly all actives have a fitted effect of over 50% in size; note: potency is the fitted concentration of half-maximal effect
# In short: as §4
# [13] = A CellTox Green Cytotoxicity Assay to monitor cytotoxicity in HEK293 cells - 24 hour (AID 1224875); note: nearly all actives have a fitted effect of over 45% in size; note: potency is the fitted concentration of half-maximal effect
# In short: (§5)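 Dead-cell fluorescence measured kinetically: asymmetric cyanine dye, HEK293, 600 cells/well, 5 h settle, 23 nL cpd/DMSO, 37 C, reads 0–40 h every 8 h.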
# [14] = qHTS RealTime-Glo MT Cell Viability Assay in HEK293 cells - 0 hour (AID 1224880); note: top concentration of the series differs between compounds; nearly all actives have a fitted effect of over 45% in size
# In short: as §1
# [15] = A CellTox Green Cytotoxicity Assay to monitor cytotoxicity in HEK293 cells - 32 hour (AID 1224881); note: nearly all actives have a fitted effect of over 40% in size; note: potency is the fitted concentration of half-maximal effect
# In short: as §5
# [16] = A CellTox Green Cytotoxicity Assay to monitor cytotoxicity in HEK293 cells - 8 hour (AID 1224884); note: nearly all actives have a fitted effect of over 35% in size
# In short: as §5
# [17] = qHTS RealTime-Glo MT Cell Viability Assay in HEK293 cells - 8 hour (AID 1224887); note: nearly all actives have a fitted effect of over 50% in size; note: potency is the fitted concentration of half-maximal effect
# In short: as §1
# [18] = A CellTox Green Cytotoxicity Assay to monitor cytotoxicity in HEK293 cells - 16 hour (AID 1224888); note: nearly all actives have a fitted effect of over 35% in size
# In short: as §5
# [19] = A CellTox Green Cytotoxicity Assay to monitor cytotoxicity in HepG2 cells - 8 hour (AID 1224890); note: nearly all actives have a fitted effect of over 45% in size
# In short: as §2
# [20] = qHTS RealTime-Glo MT Cell Viability Assay in HepG2 cells - 8 hour (AID 1224873); note: nearly all actives have a fitted effect of over 55% in size
# In short: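 Real-time viability: cells seeded at 600 per well together with NanoLuc and cell-permeant prosubstrate, compounds added after 5 h incubation. Luminescence tracked at 0, 8, 16, 24, 32 and 40 h of exposure.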
smiles,measurement,setting,value
CN[C@H]1CC[C@@H](c2ccc(Cl)c(Cl)c2)c2ccccc21,Potency,[1],23.9 µM (active)
same,Potency,[2],19 µM (active)
same,Potency,[3],23.9 µM (active)
same,Potency,[4],19 µM (active)
same,Potency,[5],16.9 µM (active)
same,Potency,[6],inactive
same,Potency,[7],19 µM (active)
same,Potency,[8],23.9 µM (active)
same,Potency,[9],21.3 µM (active)
same,Potency,[10],inactive
same,Potency,[11],inactive
CN(C)C(=S)SC(=S)N(C)C,Potency,[12],2.24 µM (active) and 2.75 µM (active) and 6.74 µM (active)
same,Potency,[1],1.59 µM (active) and 1.23 µM (active) and 6.01 µM (active)
same,Potency,[13],3.99 µM (active) and 21.9 µM (active)
same,Potency,[3],1.55 µM (active) and 3.38 µM (active)
same,Potency,[4],3.17 µM (active) and 2.45 µM (active) and 2.39 µM (active)
same,Potency,[5],2.52 µM (active) and 1.38 µM (active) and 2.39 µM (active)
same,Potency,[14],inactive
same,Potency,[15],2.52 µM (active) and 8.71 µM (active) and 3.01 µM (active)
same,Potency,[6],inactive
same,Potency,[16],inactive
same,Potency,[8],2.75 µM (active)
same,Potency,[9],2.24 µM (active) and 2.19 µM (active) and 6.74 µM (active)
same,Potency,[17],inactive
same,Potency,[18],inactive
same,Potency,[10],inactive
same,Potency,[19],inactive
same,Potency,[11],2.5 µM (active) and 5.45 µM (active) and 3.76 µM (active)
COc1ccc(OC(F)(F)F)cc1CN[C@H]1CCCN[C@H]1c1ccccc1,Potency,[12],49 µM (active)
same,Potency,[1],43.6 µM (active)
same,Potency,[2],54.9 µM (active)
same,Potency,[3],54.9 µM (active)
same,Potency,[4],49 µM (active)
same,Potency,[5],49 µM (active)
same,Potency,[6],inactive
same,Potency,[7],49 µM (active)
same,Potency,[8],54.9 µM (active)
same,Potency,[9],43.6 µM (active)
Nc1ccc(O)c([N+](=O)[O-])c1,Potency,[12],inactive
same,Potency,[20],inactive
same,Potency,[13],inactive
same,Potency,[2],inactive
same,Potency,[3],inactive
same,Potency,[4],inactive
same,Potency,[5],inactive
same,Potency,[15],inactive
same,Potency,[6],inactive
same,Potency,[16],inactive
same,Potency,[8],inactive
same,Potency,[17],inactive
same,Potency,[18],inactive
same,Potency,[19],inactive
CC(C)c1c(C(=O)Nc2ccccc2)c(-c2ccccc2)c(-c2ccc(F)cc2)n1CC[C@@H](O)C[C@@H](O)CC(=O)O,Potency,[12],inactive
same,Potency,[20],inactive
same,max response,[1],-21%
same,Potency,[13],inactive
same,Potency,[3],inactive
same,Potency,[4],2.98 µM (active) and 45.8 µM (active) and 4.77 µM (active)
same,Potency,[5],4.21 µM (active) and 5.13 µM (active) and 7.56 µM (active)
same,Potency,[14],inactive
same,Potency,[15],inactive
same,Potency,[6],inactive
same,Potency,[16],inactive
same,Potency,[8],inactive
same,Potency,[9],inactive
same,Potency,[18],inactive
same,Potency,[19],inactive
same,Potency,[11],inactive
C=C1CC[C@H](O)C/C1=C\C=C1/CCC[C@]2(C)[C@@H]([C@H](C)CCCC(C)C)CC[C@@H]12,Potency,[12],38.5 µM (active)
same,Potency,[20],inactive
same,Potency,[1],43.2 µM (active)
same,Potency,[13],inactive
same,Potency,[3],inactive
same,Potency,[4],inactive
same,Potency,[5],inactive
same,Potency,[14],inactive
same,Potency,[15],inactive
same,Potency,[6],inactive
same,Potency,[16],inactive
same,Potency,[8],inactive
same,Potency,[9],43.2 µM (active)
same,Potency,[17],24.3 µM (active)
same,Potency,[18],inactive
same,Potency,[19],inactive
same,Potency,[11],inactive
